Experimental data: PubChem BioAssay (EPA / NIEHS)
Activity calls are given as the source filed them. How the source made its calls: active means hit-call score of the fitted dose curve at least 0.9, where 1 is the maximum; inactive means score below 0.9.

Tests used:
Settings in all cases: mRNA level, 48 h; actives raise or lower the signal
[1] = read-out: Interleukin 6 (IL6), IL6 (gene 3569); experiment: LTEA_HepaRG_IL6: Life Technologies and Expression Analysis (LTEA) Assay for Interleukin 6 (IL6) using HepaRG (AID 2283509)
Outline: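 qRT-PCR read-out of IL6 transcript, normalized to three housekeeping genes, after 48 h chemical exposure of HepaRG cells; 8-point half-log series, top 100 uM, 0.5% DMSO vehicle. Bidirectional curve fitting against DMSO baseline.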

[2] = read-out: Interleukin 6 Receptor (IL6R), IL6R (gene 3570); experiment: LTEA_HepaRG_IL6R: Life Technologies and Expression Analysis (LTEA) Assay for Interleukin 6 Receptor (IL6R) using HepaRG (AID 2283510);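 on AC50: TaqMan qRT-PCR signal normalized to ACTB GAPDH and POLR2A housekeeping genes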
Outline: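 HepaRG, 48 h exposure, 8-pt half-log series, top 100 uM, 0.5% DMSO vehicle, duplicates. Read-out: TaqMan qRT-PCR of IL6R transcript, housekeeping-gene normalized. Gain or loss fitted relative to DMSO baseline.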

[3] = read-out: Keratin 19 (KRT19), KRT19 (gene 3880); experiment: LTEA_HepaRG_KRT19: Life Technologies and Expression Analysis (LTEA) Assay for Keratin 19 (KRT19) using HepaRG (AID 2283512)
Outline: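 Differentiated human HepaRG cells, plated 48 h, were exposed in duplicate for 48 h in serum-free induction medium to eight half-log concentrations up to 100 uM in 0.5% DMSO. KRT19 mRNA was quantified by qRT-PCR, normalized to ACTB, GAPDH and POLR2A, and fitted bidirectionally versus DMSO.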

[4] = read-out: JUN Transcription Factor, JUN (gene 3725); experiment: LTEA_HepaRG_JUN: Life Technologies and Expression Analysis (LTEA) Assay for JUN Transcription Factor using HepaRG (AID 2283513)
Outline: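 HepaRG, 48 h exposure, 8-pt half-log series top 100 uM, 0.5% DMSO, duplicate. JUN mRNA by qRT-PCR (Fluidigm), housekeeping-normalized (ACTB/GAPDH/POLR2A); bidirectional curve fit vs DMSO baseline.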

[5] = read-out: Lipase C (LIPC), LIPC (gene 3990); experiment: LTEA_HepaRG_LIPC: Life Technologies and Expression Analysis (LTEA) Assay for Lipase C (LIPC) using HepaRG (AID 2283514)
Outline: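 HepaRG, 48 h exposure, 8-pt half-log series from 100 uM in 0.5% DMSO, duplicates. Readout: LIPC mRNA by Fluidigm qRT-PCR, housekeeping-normalized (ACTB/GAPDH/POLR2A). Gain or loss fitted bidirectionally against DMSO baseline.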

[6] = read-out: Lipoprotein lipase (LPL), LPL (gene 4023); experiment: LTEA_HepaRG_LPL: Life Technologies and Expression Analysis (LTEA) Assay for Lipoprotein lipase (LPL) using HepaRG (AID 2283515)
Outline: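 HepaRG, 48 h exposure, 8-pt half-log dilutions from 100 uM, 0.5% DMSO vehicle, duplicates; qRT-PCR (Fluidigm array) of LPL mRNA vs housekeeping genes; bidirectional curve fit relative to DMSO baseline.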

[7] = read-out: MicroRNA 122 (MIR122), gene 406906; experiment: LTEA_HepaRG_MIR122: Life Technologies and Expression Analysis (LTEA) Assay for MicroRNA 122 (MIR122) using HepaRG (AID 2283516); further: the transcript read is the microRNA miR-122
Outline: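 qRT-PCR read-out (TaqMan, Fluidigm array), normalized to three housekeeping genes; HepaRG cells dosed 48 h at 8 concentrations up to 100 uM in 0.5% DMSO, duplicate; gain or loss fitted against DMSO baseline.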

[8] = read-out: matrix metalloproteinase-10 (MMP10), MMP10 (gene 4319); experiment: LTEA_HepaRG_MMP10: Life Technologies and Expression Analysis (LTEA) Assay for matrix metalloproteinase-10 (MMP10) using HepaRG (AID 2283517)
Outline: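 Transcript levels come from Fluidigm qRT-PCR normalized to three housekeeping genes, with curves fitted bidirectionally against 0.5% DMSO. Human HepaRG cells were dosed for 48 hours at concentrations up to 100 uM.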

[9] = read-out: MYC, MYC (gene 4609); experiment: LTEA_HepaRG_MYC: Life Technologies and Expression Analysis (LTEA) Assay for MYC using HepaRG (AID 2283518)
Outline: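 Differentiated human HepaRG cells, plated 48 h then switched to serum-free induction medium, were exposed in duplicate for 48 h to 8-point half-log series up to 100 uM in 0.5% DMSO. MYC mRNA measured by qRT-PCR, normalized to ACTB/GAPDH/POLR2A.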

[10] = read-out: matrix metalloproteinase-3 (MMP3), MMP3 (gene 4314); experiment: LTEA_HepaRG_MMP3: Life Technologies and Expression Analysis (LTEA) Assay for matrix metalloproteinase-3 (MMP3) using HepaRG (AID 2283519)
Outline: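 qRT-PCR read-out of MMP3 mRNA (normalised to three housekeeping genes) in HepaRG liver cells after 48 h chemical exposure; 8-point half-log series, top 100 uM, 0.5% DMSO vehicle. Bidirectional curve fitting against DMSO baseline.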

Measured: AC50

CN(C)C(=S)S
inactive: all assays above

CC(C)(C)c1ccccc1O
inactive: all assays above

O=C(O)C1(c2ccc3c(c2)OC[C@H](Cc2ccc(-c4ccccc4)cc2)[C@H]3O)CCCC1
active: [1] 78.4 µM | [4] 88.4 µM
inactive: all other assays above

Oc1c(Cl)cc(Cl)cc1Cl
inactive: all assays above

O=C(N[C@H]1CN2CCC1CC2)c1ccc2c(c1)OCCO2
active: [2] 12.2 µM
inactive: all other assays above

OCCN(CCO)CCO
inactive: all assays above

CC(C)O.CC(C)O.OCCN(CCO)CCO.OCCN(CCO)CCO.[Ti]
inactive: all assays above

Clc1cccc(Cl)c1
inactive: all assays above

N#Cc1cccnc1
inactive: all assays above

CCCCCCCCCCCCc1cccc(S(=O)(=O)O)c1
active: [3] 76.1 µM | [6] 8.93 µM
inactive: all other assays above

Cc1cc(C)cc(C)c1
inactive: all assays above

Oc1cc(Cl)c(Cl)cc1Cl
active: [3] 50 µM
inactive: all other assays above

Clc1cccc(Cl)c1Cl
not listed: [2]
inactive: all other assays above

COc1ccccc1N
inactive: all assays above
